Records with an inconclusive call do not appear. Calls of active or inactive are those of the source. Rule for the calls: active = hit-call score of the fitted dose curve at least 0.9, where 1 is the maximum; inconclusive = response in the unintended direction; inactive = score below 0.9.

Sequence of Cytochrome P450 3A4 (Homo sapiens) (P08684 whole entry, looked up): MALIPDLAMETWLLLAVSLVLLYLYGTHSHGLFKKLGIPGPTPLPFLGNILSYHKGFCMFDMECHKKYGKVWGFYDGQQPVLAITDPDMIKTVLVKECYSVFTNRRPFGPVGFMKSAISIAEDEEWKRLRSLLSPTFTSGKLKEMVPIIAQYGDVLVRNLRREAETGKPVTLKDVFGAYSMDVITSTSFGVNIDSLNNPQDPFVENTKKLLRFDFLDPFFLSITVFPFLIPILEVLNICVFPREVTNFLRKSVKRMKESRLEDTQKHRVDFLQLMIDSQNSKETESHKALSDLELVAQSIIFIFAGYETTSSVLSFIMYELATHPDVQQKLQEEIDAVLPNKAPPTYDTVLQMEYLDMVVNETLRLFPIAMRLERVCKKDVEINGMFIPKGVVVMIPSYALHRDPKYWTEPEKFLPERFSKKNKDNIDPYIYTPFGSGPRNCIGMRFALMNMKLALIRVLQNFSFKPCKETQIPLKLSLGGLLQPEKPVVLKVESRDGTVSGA

Read-out in the experiment: Cytochrome P450 3A4 (Homo sapiens) (UniProt P08684)
In words: CLD_CYP3A4_24hr: CellzDirect (CLD) Gene Expression Assay for xenobiotic metabolism (CYP3A4) at 24 hours (AID 2283689). The method, then:
CLD_24hr is a cell-based, multiplexed-readout assay that uses hepatocyte, a human liver primary cell, with measurements taken at 24 hours after chemical dosing in a 96-well plate.CLD_CYP3A4_24hr is one of 16 assay component(s) measured or calculated from the CLD_24hr assay. It is designed to make measurements of mRNA induction, a form of inducible reporter, as detected with chemiluminescence signals by Quantitative Nuclease Protection Assay (qNPA) technology.Data from the assay component CLD_CYP3A4_24hr was analyzed at the endpoint, CLD_CYP3A4_24hr, in the positive analysis fitting direction relative to DMSO as the negative control and baseline of activity. Using a type of inducible reporter, gain-of-signal activity can be used to understand changes in the reporter gene as they relate to the gene CYP3A4. Furthermore, this assay endpoint can be referred to as a primary readout. To generalize the intended target to other relatable targets, this assay endpoint is annotated to the cyp intended target family, where subfamily is xenobiotic metabolism.
Human hepatocyte cultures were treated daily for two consecutive days with fresh dosing solutions containing appropriate concentrations of the 320 ToxCast chemicals (chemical identities were blinded to CellzDirect and other ToxCast collaborators), vehicle control (0.2% DMSO), and positive control inducers as summarized in Table 1. Due to the large number of treatment groups and chemicals examined, the ToxCast chemicals were divided into two groups (spanning two independent cultures of hepatocytes from separate donor preparations (Hu778: ToxCast plates 1 and 2; Hu776: ToxCast plates 3 and 4). Each preparation of human hepatocyte cultures was treated with respective vehicle control, medium only control, set of six positive controls/reference chemicals for the five hepatic receptor pathways, and a subset of eight of the ToxCast chemicals (indoxacarb, pyrithiobac-sodium, norflurazon, cyhalofop-butyl, methomyl, thiram, acetochlor, and propiconazole). These replicate data, coupled with internal replicates designed within the blinded ToxCast chemical library, provided additional data to evaluate interindividual differences between hepatocyte preparations and their potential impact on chemical profiles.Cell morphology and integrity were evaluated using phase-contrast microscopy as an indicator of hepatocyte cell health (Tyson & Green, 1987). Cultures for each treatment group (i.e., media, vehicle [0.2% DMSO], positive control inducers [multiple concentrations], and the ToxCast chemicals [multiple concentrations]) were observed and cell morphology was assessed relative to vehicle control cultures at each harvest time point (0, 6, 24, or 48 h). […] Images were evaluated at the conclusion of the study to assess changes in cell integrity and account for the effects of chemical exposure on uncharacteristic changes in concentration-dependent gene expression profiles. The results from these determinations of apparent cytotoxicity were annotated (yes/no) alongside the corresponding qNPA data for reference.At the conclusion of each treatment period, hepatocyte cultures (96-well) were washed with 1 volume of HBSS, lysed by addition of 25 ul ArrayPlate lysis buffer (HTG, Tucson, AZ), and 70 ul/well of Denaturation Oil, denatured by incubation at 95C for 10 min, and frozen at approximately -70C until analysis by nuclease protection assay (qNPA) (Roberts et al., 2007). For qNPA analysis, cell lysates were thawed at 50C for approximately 30 min, qNPA probes were added, and samples were incubated at 95C for 10 min to begin the detection process by denaturing the target RNA, dissociating the duplexes and secondary structure hybridization. At the conclusion of the hybridization period, S1 nuclease reagent was added to each sample to digest all nonprotected nucleotides at 50C for 60-90 min. […]
On to `CN(C)[C@@H]1C(=O)C(C(N)=O)=C(O)[C@@]2(O)C(=O)C3=C(O)c4c(O)cccc4[C@@](C)(O)[C@H]3[C@H](O)[C@@H]12`, for which the molecule was classed as inactive.

As for `CCc1cccc(C)c1N(C(=O)CCl)C(C)COC` (stereo not given), the half-maximal activity concentration (AC50) was 8.71 µM (active).

Consider `CCCCOC(=O)[C@@H](C)Oc1ccc(Oc2ccc(C#N)cc2F)cc1`, for which the call was inactive.

On to `C[N+]1(C)CCCCC1`, for which the AC50 was 1.89 µM (active).

Consider `CC(C)[C@H](C(=O)O[C@H](C#N)c1cccc(Oc2ccccc2)c1)c1ccc(Cl)cc1`, for which the outcome was inactive.

`Nc1nc(N)nc(NC2CC2)n1`: the result was inactive.

Turning to `CN1COCN(Cc2cnc(Cl)s2)C1=N[N+](=O)[O-]`, the outcome was inactive.

Consider `C#CCC1=C(C)C(OC(=O)C2C(C=C(C)C)C2(C)C)CC1=O` (stereo not given), for which the AC50 was 4.64 µM (active).

Take `Nc1c(Cl)cc([N+](=O)[O-])cc1Cl`: the call was inactive.

Consider `CON=C(C(=O)OC)c1ccccc1CON=C(C)c1cccc(C(F)(F)F)c1`, for which the AC50 was 15.6 µM (active).

For `CN(C)NC(=O)CCC(=O)O`, the result was inactive.

With `CC1(C(=O)Nc2ccc(O)c(Cl)c2Cl)CCCCC1`, the result was inactive.

As for `CCOC(=O)CC(SP(=O)(OC)OC)C(=O)OCC` (stereo not given), the AC50 was 20 µM (active).

Take `CCOC(=O)COc1cc(-c2nn(C)c(OC(F)F)c2Cl)c(F)cc1Cl`: the AC50 is 20 µM (active).

For `CCCOCC(=Nc1ccc(Cl)cc1C(F)(F)F)n1ccnc1`, the AC50 was 1.9 µM (active).

With `C#CC(C)(C)NC(=O)c1cc(Cl)cc(Cl)c1`, the outcome was inactive.

Consider `CC1=NNC(=O)N(/N=C/c2cccnc2)C1`, for which the result was inactive.

Consider `CCCCSP(=O)(SCCCC)SCCCC`, for which the AC50 was 1.9 µM (active).

As for `CCNc1nc(Cl)nc(NC(C)(C)C#N)n1`, the AC50 was 4.74 µM (active).

As for `C=C(C)[C@H]1Cc2c(ccc3c2O[C@@H]2COc4cc(OC)c(OC)cc4[C@@H]2C3=O)O1`, the outcome was inactive.

Take `COP(=O)(NC(C)=O)SC` (stereo not given): the outcome was inactive.

With `COc1cc(OC)nc(Sc2cccc(Cl)c2C(=O)O)n1`, the AC50 is 20 µM (active).

Regarding `Cc1nn(-c2cc(NS(C)(=O)=O)c(Cl)cc2Cl)c(=O)n1C(F)F`, the concentration at half-maximal activity (AC50) is 0.376 µM (active).

Regarding `CCC(=O)Nc1ccc(Cl)c(Cl)c1`, the molecule was classed as inactive.

Consider `COc1cccc(C(=O)NN(C(=O)c2cc(C)cc(C)c2)C(C)(C)C)c1C`, for which the AC50 is 3.74 µM (active).

As to `C[Si](Cn1cncn1)(c1ccc(F)cc1)c1ccc(F)cc1`, the AC50 was 1.89 µM (active).

As to `O=C(O)c1cc(Oc2ccc(C(F)(F)F)cc2Cl)ccc1[N+](=O)[O-]`, the molecule was called inactive.

With `CNC(=O)ON=C(SC)C(=O)N(C)C`, the outcome was inactive.

For the molecule `CNc1cnn(-c2cccc(C(F)(F)F)c2)c(=O)c1Cl`, the AC50 was 5.8 µM (active).

For the molecule `CC(=NC#N)N(C)Cc1ccc(Cl)nc1`, the call was inactive.

For `CC(C)N(C(=O)SCC(Cl)=C(Cl)Cl)C(C)C`, the AC50 was 20 µM (active).

`CN(C)C(=O)Nc1cccc(C(F)(F)F)c1`: the AC50 was 20 µM (active).

`CC[C@H](C)[C@H]1O[C@]2(C=C[C@@H]1C)C[C@@H]1C[C@@H](C/C=C(\C)[C@@H](O[C@H]3C[C@H](OC)[C@@H](O[C@H]4C[C@H](OC)[C@@H](NC)[C@H](C)O4)[C@H](C)O3)[C@@H](C)/C=C/C=C3\CO[C@@H]4[C@H](O)C(C)=C[C@@H](C(=O)O1)[C@]34O)O2`: the call was inactive.

For `O=[N+]([O-])c1cc(C(F)(F)F)c(Cl)c([N+](=O)[O-])c1Nc1ncc(C(F)(F)F)cc1Cl`, the outcome was inactive.

Regarding `CC(COc1ccc(Oc2ccccc2)cc1)Oc1ccccn1` (stereo not given), the half-maximal activity concentration (AC50) is 4.68 µM (active).

Regarding `CNC(=O)Oc1cccc2c1OC(C)(C)O2`, the half-maximal activity concentration (AC50) was 20 µM (active).

With `CSc1nnc(C(C)(C)C)c(=O)n1N`, the AC50 is 4.88 µM (active).

Turning to `CCCCN(CC)c1c([N+](=O)[O-])cc(C(F)(F)F)cc1[N+](=O)[O-]`, the AC50 is 6.35 µM (active).

`CCc1cccc(CC)c1N(COC)C(=O)CCl`: the AC50 is 15.7 µM (active).

With `Cc1ccn2nc(S(=O)(=O)Nc3c(F)cccc3F)nc2n1`, the outcome was inactive.

By AC50 is commonly meant the concentration giving half of the maximal activity seen.

The record behind these values is PubChem BioAssay (EPA / NIEHS).
